Results reported in PubChem BioAssay (NCATS).
Records with an inconclusive call do not appear. Entries that show only a call come without a potency. The source made the active and inactive calls. Unless noted, the call rests on the fitted dose curve; in most records, active means well fitted curve in the direction sought with a large enough effect; inconclusive means small, poorly fitted or top-dose-only effect, or another doubt; inactive means no such curve, though single readings can be large; an effect the other way counts as inactive or inconclusive.

Columns and labels:
[1] = molecular target: Aldehyde dehydrogenase, mitochondrial (Homo sapiens) (UniProt P05091); test: qHTS for Inhibitors of the Aldehyde Dehydrogenase Family (ALDH2) Confirmatory screens (AID 2061303; active means well fitted inhibition curve with a large enough effect; title and protocol of this record describe different tests; further: nearly all actives have a fitted effect of over 45% in size)
[2] = qHTS for Inhibitors of the Aldehyde Dehydrogenase Family (ALDH1A2, ALDH1A3, ALDH2, ALDH3A1) (AID 2061307); further: nearly all actives have a fitted effect of over 50% in size; on potency: test system not described further here
[3] = molecular target: Aldehyde dehydrogenase, mitochondrial (Homo sapiens) (UniProt P05091); test: qHTS for Inhibitors of the Aldehyde Dehydrogenase Family (ALDH2) Primary screen (AID 2061308); further: nearly all actives have a fitted effect of over 55% in size
[4] = molecular target: Retinaldehyde dehydrogenase 3 (Homo sapiens) (UniProt P47895); test: qHTS for Inhibitors of the Aldehyde Dehydrogenase Family (ALDH1A3) Confirmatory screens (AID 2061311); further: nearly all actives have a fitted effect of over 60% in size
[5] = molecular target: Retinaldehyde dehydrogenase 3 (Homo sapiens) (UniProt P47895); test: qHTS for Inhibitors of the Aldehyde Dehydrogenase Family (ALDH1A3) Primary screen (AID 2061315)
[6] = molecular target: Retinal dehydrogenase 2 (Homo sapiens) (UniProt O94788); test: qHTS for Inhibitors of the Aldehyde Dehydrogenase Family (ALDH1A2) Confirmation screens (AID 2061314); further: nearly all actives have a fitted effect of over 65% in size
[7] = molecular target: Aldehyde dehydrogenase 1A1 (Homo sapiens) (UniProt P00352); test: qHTS for Inhibitors of the Aldehyde Dehydrogenase Family (ALDH1A1) Confirmatory screens (AID 2061316); further: nearly all actives have a fitted effect of over 65% in size
Potency means the concentration at half of the fitted maximal effect.

For `O=C(NCCN1CCCC1)[C@H](Cc1ccc(OS(=O)(=O)c2cccc3cnccc23)cc1)NS(=O)(=O)c1cccc2cnccc12`, the Potency [1] was “inactive”, the Potency [2] was “inactive” and the Potency [3] was “inactive”. For the same compound, the Potency [4] was “inactive” and the Potency [5] was “inactive”.
For `Cc1cccc(Nc2nc(C#N)nc(NC3CCCC3)n2)c1`, the Potency [1] was 2.51 µM (active), the Potency [2] was 0.447 µM (active) and the Potency [3] was “inactive”. The Potency [4] was 17.8 µM (active) and the Potency [5] was “inactive”.
For `CCOC(=O)c1ccoc1-c1ccc2ncnc(NCc3ncc[nH]3)c2c1`, the Potency [1] was “inactive”, the Potency [2] was “inactive” and the Potency [3] was “inactive”. The Potency [4] was “inactive” and the Potency [5] was “inactive”.
For `COc1ccc(C2Nc3ccccc3C(=O)N2Cc2cccc(C(F)(F)F)c2)cc1COc1ccc(NC(C)=O)cc1` (stereo unspecified), the Potency [1] was 11.2 µM (active), the Potency [2] was 4 µM (active) and the Potency [3] was “inactive”. For the same compound, the Potency [4] was 10 µM (active) and the Potency [5] was “inactive”.
In the case of `O=C(O)c1cccc(-c2noc(-c3cccc(Cl)c3)n2)c1`, the Potency [1] is reported as “inactive”, the Potency [2] is reported as 0.381 µM (active) and the Potency [3] is reported as “inactive”. For the same compound, the Potency [4] was 0.201 µM (active) and the Potency [5] was 0.562 µM (active).
In the case of `CC(=O)c1ccc(N2CCN(C(=O)c3ccc4c(c3)CC(=O)N4)CC2)cc1`, the Potency [1] is reported as “inactive”, the Potency [2] is reported as “inactive” and the Potency [3] is reported as “inactive”. For the same compound, the Potency [4] was “inactive” and the Potency [5] was “inactive”.
For `Cc1ccnc(NC(=S)N2CCN(c3ccc(N)cc3)CC2)c1`, the Potency [1] was “inactive”, the Potency [2] was “inactive” and the Potency [3] was “inactive”. The Potency [4] was “inactive” and the Potency [5] was “inactive”.
In the case of `Cn1nnnc1Sc1ncnc2scc(-c3cnc(N)nc3)c12`, the Potency [1] is reported as “inactive”, the Potency [2] is reported as “inactive” and the Potency [3] is reported as “inactive”. For the same compound, the Potency [4] was “inactive” and the Potency [5] was “inactive”.
With `Cc1cc(C)nc(NC(=S)N2CCN(c3ccc4ccccc4c3)CC2)c1` the Potency [1] was 11.3 µM (active), the Potency [2] was 3.55 µM (active) and the Potency [3] was 11.2 µM (active). For the same compound, the Potency [4] was 7.12 µM (active), the Potency [6] was 12.7 µM (active) and the Potency [7] was 2.83 µM (active).
In the case of `O=C(O)c1cccc(-c2noc(-c3cccc(C(F)(F)F)c3)n2)c1`, the Potency [1] is reported as “inactive”, the Potency [2] is reported as 0.956 µM (active) and the Potency [3] is reported as “inactive”. For the same compound, the Potency [4] was 0.504 µM (active), the Potency [6] was “inactive” and the Potency [7] was “inactive”.
With `CN(Cc1ccco1)c1ncnc2ccc(-c3cccnc3)cc12` the Potency [1] was “inactive”, the Potency [2] was “inactive” and the Potency [3] was “inactive”. For the same compound, the Potency [4] was 7.98 µM (active), the Potency [5] was “inactive” and the Potency [7] was 11.3 µM (active).
With `COc1cc(NS(=O)(=O)c2ccc([N+](=O)[O-])cc2)c2ncccc2c1` the Potency [1] was 7.08 µM (active), the Potency [2] was 0.712 µM (active) and the Potency [3] was 20 µM (active). The Potency [4] was 10 µM (active), the Potency [6] was 3.16 µM (active) and the Potency [7] was 5.65 µM (active).
In the case of `S=C(Nc1cc(Cl)ccn1)N1CCN(c2ccc3ccccc3n2)CC1`, the Potency [1] is reported as 7.94 µM (active), the Potency [2] is reported as 14.1 µM (active) and the Potency [3] is reported as 1.58 µM (active). For the same compound, the Potency [4] was 22.5 µM (active), the Potency [5] was “inactive” and the Potency [7] was 5.65 µM (active).
In the case of `Cc1ccc(NS(=O)(=O)c2ccc3c(c2)CC(=O)N3)cc1C`, the Potency [1] is reported as “inactive”, the Potency [2] is reported as “inactive” and the Potency [3] is reported as “inactive”. The Potency [4] was “inactive”, the Potency [5] was “inactive” and the Potency [7] was 1.59 µM (active).
For `O=C(Nc1ccc(Cl)c(Cl)c1)Nc1nnc(NC2CCNCC2)s1`, the Potency [1] was “inactive”, the Potency [2] was “inactive” and the Potency [3] was “inactive”. For the same compound, the Potency [4] was 11.3 µM (active) and the Potency [7] was “inactive”.
In the case of `Cc1cc2c(s1)c(C=O)c(C(=O)NCc1ccccc1F)n2C`, the Potency [1] is reported as “inactive”, the Potency [2] is reported as 1.27 µM (active) and the Potency [3] is reported as “inactive”. The Potency [6] was “inactive” and the Potency [5] was “inactive”.
For `COc1ccc(C2Nc3ccccc3C(=O)N2Cc2ccc(C(F)(F)F)cc2)cc1COc1ccc(NC(C)=O)cc1` (stereo unspecified), the Potency [1] was 0.447 µM (active), the Potency [2] was 3.57 µM (active) and the Potency [3] was “inactive”. The Potency [4] was 2.51 µM (active), the Potency [5] was “inactive” and the Potency [7] was 22.5 µM (active).
With `O=C1c2ccccc2NC(c2ccc(Br)o2)N1O` (stereo unspecified) the Potency [1] was 5.04 µM (active), the Potency [2] was 10.1 µM (active) and the Potency [3] was 1.41 µM (active). The Potency [4] was 7.12 µM (active) and the Potency [7] was 1.79 µM (active).
For `O=C(Nc1ncc(Cc2ccc(C(F)(F)F)cc2)s1)c1ncc(-c2ccccc2)[nH]1`, the Potency [1] was “inactive”, the Potency [2] was “inactive” and the Potency [3] was “inactive”. The Potency [6] was “inactive” and the Potency [5] was “inactive”.
With `CCc1c(C)sc(NC(=O)C2CCCCC2C(=O)O)c1C(N)=O` (stereo unspecified) the Potency [1] was “inactive”, the Potency [2] was “inactive” and the Potency [3] was “inactive”. For the same compound, the Potency [6] was “inactive” and the Potency [5] was “inactive”.
In the case of `Cc1cc(C)cc(C(=O)NOCCCCCC(=O)NO)c1`, the Potency [1] is reported as “inactive”, the Potency [2] is reported as “inactive” and the Potency [3] is reported as “inactive”. For the same compound, the Potency [6] was “inactive” and the Potency [5] was 6.31 µM (active).
With `COc1cccc(OC)c1C1=Nn2c(nnc2-c2ccccc2C)SC1` the Potency [1] was “inactive”, the Potency [2] was “inactive” and the Potency [3] was “inactive”. The Potency [6] was “inactive” and the Potency [5] was “inactive”.
In the case of `CN1CCN(C2CCN(Cc3ccc(O)c4ncccc34)CC2)CC1`, the Potency [1] is reported as “inactive”, the Potency [2] is reported as “inactive” and the Potency [3] is reported as “inactive”. The Potency [6] was “inactive”.
For `Cc1cccc(S(=O)(=O)NC2CCN(C#N)C2)c1` (stereo unspecified), the Potency [1] was “inactive”, the Potency [2] was “inactive” and the Potency [3] was “inactive”. The Potency [4] was “inactive”, the Potency [5] was “inactive” and the Potency [7] was 11.3 µM (active).
With `COc1cc(/C=C/C(=O)OC[C@H]2O[C@@H](OC3OC=C(C(=O)O)C4C(O)CC(C)(O)C34)[C@H](O)[C@@H](O)[C@@H]2O)cc(OC)c1O` (stereo partly specified) the Potency [1] was “inactive”, the Potency [2] was “inactive” and the Potency [3] was “inactive”. For the same compound, the Potency [6] was “inactive”.
